In all, about 2,100 compounds went through this assay and about 940 (45%) were called active. The set was probably picked from earlier hits. The list is a sample of the results. Unmarked numbers belong to inactive results.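 The calls were made as follows: active = mean of three repeat readings of reporter signal inhibition above a set limit (cut at about 70% in these data); inactive = the rest.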
Test: retest of CHOP induction inhibitors, confirmation, cell-based (AID 504437);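 also: 0% = tunicamycin plus vehicle and 100% = wells lacking tunicamycin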
Details: CHO-CHOP promoter luciferase reporter, tunicamycin-induced, luminescence; at 10 µM; stronger effect = higher value

SMILES	inhibition
COc1ccc(NC(=O)/C(C#N)=C\c2cc(OC)c(OCc3ccc(C(=O)O)cc3)cc2Br)cc1	17.8%
Fc1ccccc1C(c1nnnn1Cc1ccc2c(c1)OCO2)N1CCN(Cc2ccccc2)CC1 (stereo not drawn)	22.4%
O=C(/C=C/Sc1ncn[nH]1)c1ccc(Cl)cc1	98% (active)
CC(C)(C)C1C/C(=C/c2ccco2)C(=O)/C(=C/c2ccco2)C1 (stereo not drawn)	85.1% (active)
COc1cc(/C=N/NC(=O)Nc2ccccc2)ccc1OCCOc1ccccc1C	86.2% (active)
CC(C)=CCc1c(O)c(CC=C(C)C)c2occ(-c3ccc(O)cc3)c(=O)c2c1O	15.8%
Oc1ccc(/C=N/N(Cc2ccccc2)c2ccccc2)cc1	30.1%
CCCCCn1c(SCCC(C)C)nc2c1c(=O)[nH]c(=O)n2C	97.6% (active)
COC(=O)/C=C\C(=O)Nc1cccc([N+](=O)[O-])c1	101% (active)
CC1=C/C(=N\OS(=O)(=O)c2ccccc2)C=CC1=O	141% (active)
Clc1ccc(Nc2nc(-c3cccs3)cs2)nc1	124% (active)
O=C(CCl)Nc1ccc(Sc2ccc(NC(=O)CCl)cc2)cc1	113% (active)
Oc1cccc(C2c3[nH]c4ccccc4c3CCN2Cc2cnn(-c3ccccc3)c2)c1 (stereo not drawn)	-4.4%
Cc1cc(C(=O)CCl)c(C)n1CC1COc2ccccc2O1 (stereo not drawn)	-124%
CS(=O)(=O)N(CC(=O)Nc1ccc(Cl)c(Cl)c1)C1CCCCC1	33.2%
CC(C)(C)c1ccc(Oc2ccc(N)cc2)cc1	117% (active)
O=C(/C=C/c1ccc(F)cc1)Nc1cccc(S(=O)(=O)Nc2cccc(C(F)(F)F)c2)c1	7.6%
NC(N)=N/N=C/c1ccc(OCc2ccc(Cl)cc2Cl)cc1	-25.2%
NC(=O)COc1ccc(C23CC4CC(CC(C4)C2)C3)cc1	7.3%
CCCOc1ccc(Cc2c(Cl)nc(SC)nc2NC)cc1	104% (active)
Fc1ccccc1/C=C1\CCCC2=C1Nc1ncnn1C2c1ccccc1F (stereo not drawn)	6.7%
CCCCc1nc(NCCN)c(C#N)c2c1CSC(C)(C)C2	82.5% (active)
Cc1cccc(NC(=O)Nc2cccc(Oc3c(F)c(F)c(F)c(F)c3F)c2)c1	69.3%
COc1ccc(/C=C/C(=O)Nc2c(C)nn(C)c2C)cc1COc1ccc(Br)cc1	20.4%
COc1cc(C(=O)OC(C)C(=O)NCC2CCCCC2)cc(NC(=O)c2ccco2)c1OC (stereo not drawn)	93% (active)
CN1C(=O)/C(=C/c2ccc(C(=O)NC3CCCC3)cc2)Oc2ccccc21	-73.2%

SMILES	inhibition
O=[N+]([O-])c1cc(S(=O)(=O)CCCN2CCOCC2)ccc1F	-45.2%
Cc1nc(SCC(=O)Nc2cc(C)on2)c2c3c(sc2n1)CCCC3	80.7% (active)
O=C(NNc1ccccc1Cl)C(O)(c1cccc(C(F)(F)F)c1)c1cccc(C(F)(F)F)c1	54.8%
O=C(Nc1ccccc1C(F)(F)F)c1cc(-c2ccc(O)cc2)on1	77.8% (active)
O=[N+]([O-])c1c(NCCO)cc(Sc2nc3ccccc3s2)c2nonc12	-6.6%
COc1cc(SC#N)ccc1N=Cc1c(C)[nH]n(-c2ccc(C)cc2)c1=O	34%
CCOC(=O)c1c(C)[nH]c2c1-c1ccccc1C(=O)C2=O	122% (active)
OC(CNCC1CCCO1)Cn1c2ccc(Br)cc2c2cc(Br)ccc21 (stereo not drawn)	81.5% (active)
CCOC(=O)C1=C(c2ccc(OC)cc2)C(=O)c2ccccc2C1=O	110% (active)
Cc1ccc(NC(=O)/C(=C/c2ccc([N+](=O)[O-])cc2)NC(=O)c2ccccc2)cc1	-5.3%
O=C(Nc1ccccc1Cl)/C(Cl)=C(\Cl)S(=O)c1ccccc1 (stereo not drawn)	122% (active)
O=C(Cn1cc(C(F)(F)F)ccc1=O)N/N=C/c1ccc(Cl)cc1Cl	27.2%
Cc1ccc(-c2csc(-c3c[nH]c4ccccc34)n2)cc1	53.5%
CCCCCCn1c(CN2CCCC(C)C2)nc2c1c(=O)n(C)c(=O)n2C (stereo not drawn)	97.6% (active)
CCOc1ccc2nc(Nc3nc4ccc(NC(C)=O)cc4s3)sc2c1	56.5%
CCCCCCC(=O)N(O)C1CC(=O)N(c2ccccc2)C1=O (stereo not drawn)	16.2%
Cc1ccc(NC(=S)NC(NC(=O)Cc2cccc3ccccc23)C(Cl)(Cl)Cl)cc1 (stereo not drawn)	72.1% (active)
COc1ccc(-n2c(SCC(=O)Nc3sc4c(c3C#N)CCCC4)nnc2-c2ccc(O)cc2)cc1	37.1%
CCOC(=O)C(C)Sc1nc2ccccc2c(=O)n1CC1CCCCC1 (stereo not drawn)	61.7%
COc1cccc(-c2nnc(NC(=O)c3ccc(S(=O)(=O)N(CC(C)C)CC(C)C)cc3)o2)c1	110% (active)
Cc1c(-c2ccccc2)n[nH]c1C(=O)N=Nc1c(O)[nH]c2ccccc12	-12.3%
CSc1nc2sc3c(c2c(=O)[nH]1)CCc1ccccc1-3	12.2%
O=C1C=C(c2ccc(Cl)cc2)C(=O)N1Nc1ccccc1	-116%
CC(C)Cc1cc(C(=O)Nc2cc(Br)ccc2O)no1	22.3%
FC(F)(F)c1cc(-c2ccco2)nc(N2CCOCC2)n1	49.6%
O=C(Nc1nnc(COc2ccccc2)s1)Nc1ccccc1F	1%

SMILES	inhibition
Cc1ccc(-n2ncc3c2ncn2nc(-c4ccco4)nc32)c(C)c1	-1.3%
CCN(CC)S(=O)(=O)c1ccc2nc(COC(=O)c3n[nH]c4ccccc34)[nH]c2c1	66%
CCCCSc1nc2c(c(=O)n1CC)SC(C)C2 (stereo not drawn)	58.6%
O=C(CCl)N(Cc1cccc([N+](=O)[O-])c1)c1cccc(Cl)c1	118% (active)
COc1ccc(COC(=O)c2n[nH]c3ccccc23)cc1F	15.5%
FC(F)(F)c1cc(C(F)(F)F)c2ccc(N3CCN(c4ccccc4)CC3)nc2n1	61.6%
C=CCn1c(C)cc(C2=NNC(=NCC)SC2)c1C	136% (active)
NC(=O)CC(NC(=O)Cc1cccc2ccccc12)c1ccc(NCc2cc(F)ccc2F)c([N+](=O)[O-])c1 (stereo not drawn)	87.6% (active)
Clc1cccc(CN2COc3c(cc(Cl)c4cccnc34)C2)c1	-62%
O=[N+]([O-])c1cccc(-c2nnc3c4ccccc4c4ccccc4n23)c1	23.3%
CCCc1nc2ccccc2c(C(=O)OCC(=O)c2ccc3c(c2)NC(=O)CO3)c1CC	-11.4%
OCCCNc1nccc(-c2cc(Nc3cccc(Cl)c3)ncn2)n1	121% (active)
Cc1nnc(SCC(=O)N/N=C/c2cn(-c3ccccc3)nc2-c2ccc(F)cc2)n1-c1ccccc1	-50.1%
O=C(CC(NC(=O)c1ccccc1)c1ccccc1)Nc1ccc(F)c(F)c1 (stereo not drawn)	67.4%
CSc1nc(-c2ccccc2)nc(C(Cl)Cl)n1	96.2% (active)
CCSc1nc(C)nc2c1oc1ccccc12	19.6%
Cc1cccc(OCc2nnc(SCc3nc4cc(C(F)(F)F)ccc4c(=O)[nH]3)o2)c1	114% (active)
Cc1c(C(=O)Nc2cccc(Cl)c2)cn2c(nc3ccccc32)c1C#N	33.5%
C=C(C)C(=O)O[C@H]1C/C(C)=C\C(=O)/C=C(\C)[C@H](O)[C@@H]2OC(=O)C(=C)[C@@H]21	43.7%
O=C(Nc1cc(N2CCOCC2)ncn1)NC1(C(F)(F)F)Oc2ccc(Cl)cc2O1 (stereo not drawn)	93.7% (active)
C=C(C)COc1ccc(-c2n[nH]c(C)c2-c2ccccc2OC)c(O)c1	112% (active)
Cc1ccc(-n2nc(C)c(/C=N/NC(=O)c3cccs3)c2Cl)cc1	-50.9%
Cc1cc(-c2n[nH]c(=S)n2/N=C/C(Br)=C/c2ccccc2)n[nH]1	106% (active)
CCOC(=O)c1cc2cc(-c3c(C(=O)OCC)oc4cc(O)cc(O)c4c3=O)ccc2o1	46.1%
N#CC(C(=O)c1ccc(S(=O)(=O)N2CCCCCC2)cc1)c1nc2ccccc2[nH]1 (stereo not drawn)	-6.4%
COc1cc(/C=N/O)cc(Br)c1OCc1cccc(Cl)c1	138% (active)

Source: PubChem BioAssay AID504437 (Emory University Molecular Libraries Screening Center, 2011)
